Measured values published in article PMC8384837, “Expanding the binding specificity for RNA recognition by a PUF domain”.

Experiments:
Experiment in all cases: yeast three-hybrid, YBZ-1, SC-Leu-His + 0.5 mM 3-AT, 4 days
Conditions in all cases: tags: N-Gal4 AD-HA kept; label: inside an RPR1-promoter hybrid RNA with tandem MS2 sites; ssRNA
PUM1 PUF domain R8-PWN = PUM1 PUF domain R8-PWN (Homo sapiens, UniProt Q14671 828-1176, N1122P;Y1123W;Q1126N)
Method in brief: (§1)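 The interaction score is the log change in variant frequency from input to selection. Scores were computed in log2 with a pseudocount of 1 for absent variants, using Illumina sequencing of PCR-amplified repeat regions. The input came from four days on SC-Leu and the selection from four days on SC-Leu-His + 0.5 mM 3-AT. The cells were strain YBZ-1 (LexA–MS2 coat fusion, HIS3 reporter) co-expressing Pumilio-1 PUF domain libraries and matching RNA elements from a centromeric plasmid.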

PUM1 PUF domain R8-KWC = PUM1 PUF domain R8-KWC (Homo sapiens, UniProt Q14671 828-1176, N1122K;Y1123W;Q1126C)
Method in brief: as §1

PUM1 PUF domain R1-RSS = PUM1 PUF domain R1-RSS (Homo sapiens, UniProt Q14671 828-1176, S863R;R864S;Q867S)
Method in brief: as §1

PUM1 PUF domain R1-QYK = PUM1 PUF domain R1-QYK (Homo sapiens, UniProt Q14671 828-1176, S863Q;R864Y;Q867K)
Method in brief: as §1

PUM1 PUF domain R4-AMA = PUM1 PUF domain R4-AMA (Homo sapiens, UniProt Q14671 828-1176, N971A;H972M;Q975A)
Method in brief: as §1

PUM1 PUF domain R5-TRL = PUM1 PUF domain R5-TRL (Homo sapiens, UniProt Q14671 828-1176, C1007T;Q1011L)
Method in brief: as §1

PUM1 PUF domain R5-SNS = PUM1 PUF domain R5-SNS (Homo sapiens, UniProt Q14671 828-1176, C1007S;R1008N;Q1011S)
Method in brief: as §1

PUM1 PUF domain R5-KRM = PUM1 PUF domain R5-KRM (Homo sapiens, UniProt Q14671 828-1176, C1007K;Q1011M)
Method in brief: as §1

PUM1 PUF domain R4-GMG = PUM1 PUF domain R4-GMG (Homo sapiens, UniProt Q14671 828-1176, N971G;H972M;Q975G)
Method in brief: as §1

PUM1 PUF domain R4-VNG = PUM1 PUF domain R4-VNG (Homo sapiens, UniProt Q14671 828-1176, N971V;H972N;Q975G)
Method in brief: as §1

PUM1 PUF domain R4-FNH = PUM1 PUF domain R4-FNH (Homo sapiens, UniProt Q14671 828-1176, N971F;H972N;Q975H)
Method in brief: as §1

PUM1 PUF domain R5-PFP = PUM1 PUF domain R5-PFP (Homo sapiens, UniProt Q14671 828-1176, C1007P;R1008F;Q1011P)
Method in brief: as §1

PUM1 PUF domain R3-PYL = PUM1 PUF domain R3-PYL (Homo sapiens, UniProt Q14671 828-1176, C935P;R936Y;Q939L)
Method in brief: as §1

PUM1 PUF domain R3-LFR = PUM1 PUF domain R3-LFR (Homo sapiens, UniProt Q14671 828-1176, C935L;R936F;Q939R)
Method in brief: as §1

PUM1 PUF domain R6-THR = target: T1, PUM1 PUF domain R6-THR (Homo sapiens, UniProt Q14671 828-1176, N1043T;Y1044H;Q1047R)
T1 sequence: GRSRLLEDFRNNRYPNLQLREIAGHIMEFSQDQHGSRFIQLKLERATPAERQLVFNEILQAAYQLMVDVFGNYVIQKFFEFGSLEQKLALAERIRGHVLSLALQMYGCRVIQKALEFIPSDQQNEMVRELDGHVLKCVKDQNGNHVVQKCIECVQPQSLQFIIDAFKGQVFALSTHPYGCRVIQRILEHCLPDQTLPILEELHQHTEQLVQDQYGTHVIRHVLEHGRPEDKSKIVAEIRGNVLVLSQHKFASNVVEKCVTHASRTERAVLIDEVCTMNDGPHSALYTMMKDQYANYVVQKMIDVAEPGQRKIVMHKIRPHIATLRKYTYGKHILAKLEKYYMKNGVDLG
Method in brief: as §1

PUM1 PUF domain R3-PWA = PUM1 PUF domain R3-PWA (Homo sapiens, UniProt Q14671 828-1176, C935P;R936W;Q939A)
Method in brief: as §1

PUM1 PUF domain R3-LWD = PUM1 PUF domain R3-LWD (Homo sapiens, UniProt Q14671 828-1176, C935L;R936W;Q939D)
Method in brief: as §1

PUM1 PUF domain R3-RPV = PUM1 PUF domain R3-RPV (Homo sapiens, UniProt Q14671 828-1176, C935R;R936P;Q939V)
Method in brief: as §1

PUM1 PUF domain R3-FRD = PUM1 PUF domain R3-FRD (Homo sapiens, UniProt Q14671 828-1176, C935F;Q939D)
Method in brief: as §1

PUM1 PUF domain R3-FQC = PUM1 PUF domain R3-FQC (Homo sapiens, UniProt Q14671 828-1176, C935F;R936Q;Q939C)
Method in brief: as §1

Sequence of PUM1 PUF domain R3-PWA (Q14671 828-1176 C935P/R936W/Q939A): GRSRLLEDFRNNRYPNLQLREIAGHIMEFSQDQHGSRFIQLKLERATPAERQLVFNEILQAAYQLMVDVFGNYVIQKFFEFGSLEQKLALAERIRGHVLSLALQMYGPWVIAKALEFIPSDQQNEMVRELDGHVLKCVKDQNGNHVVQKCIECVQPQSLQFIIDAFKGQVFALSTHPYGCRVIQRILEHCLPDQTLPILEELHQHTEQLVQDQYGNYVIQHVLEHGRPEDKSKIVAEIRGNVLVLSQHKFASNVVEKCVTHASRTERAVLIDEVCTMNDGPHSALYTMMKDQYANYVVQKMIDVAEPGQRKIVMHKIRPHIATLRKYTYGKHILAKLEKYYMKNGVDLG
Sequence of PUM1 PUF domain R4-AMA (Q14671 828-1176 N971A/H972M/Q975A): as the sequence (Q14671 828-1176 C935P/R936W/Q939A) above, with P108C, W109R, A112Q, N144A, H145M, Q148A counted along it
Sequence of PUM1 PUF domain R3-LWD (Q14671 828-1176 C935L/R936W/Q939D): as the sequence (Q14671 828-1176 C935P/R936W/Q939A) above, with P108L, A112D counted along it
Sequence of PUM1 PUF domain R5-KRM (Q14671 828-1176 C1007K/Q1011M): as the sequence (Q14671 828-1176 C935P/R936W/Q939A) above, with P108C, W109R, A112Q, C180K, Q184M counted along it
Sequence of PUM1 PUF domain R1-QYK (Q14671 828-1176 S863Q/R864Y/Q867K): as the sequence (Q14671 828-1176 C935P/R936W/Q939A) above, with S36Q, R37Y, Q40K, P108C, W109R, A112Q counted along it
Sequence of PUM1 PUF domain R3-FQC (Q14671 828-1176 C935F/R936Q/Q939C): as the sequence (Q14671 828-1176 C935P/R936W/Q939A) above, with P108F, W109Q, A112C counted along it
Sequence of PUM1 PUF domain R5-SNS (Q14671 828-1176 C1007S/R1008N/Q1011S): as the sequence (Q14671 828-1176 C935P/R936W/Q939A) above, with P108C, W109R, A112Q, C180S, R181N, Q184S counted along it
Sequence of PUM1 PUF domain R8-KWC (Q14671 828-1176 N1122K/Y1123W/Q1126C): as the sequence (Q14671 828-1176 C935P/R936W/Q939A) above, with P108C, W109R, A112Q, N295K, Y296W, Q299C counted along it
Sequence of PUM1 PUF domain R4-FNH (Q14671 828-1176 N971F/H972N/Q975H): as the sequence (Q14671 828-1176 C935P/R936W/Q939A) above, with P108C, W109R, A112Q, N144F, H145N, Q148H counted along it
Sequence of PUM1 PUF domain R3-RPV (Q14671 828-1176 C935R/R936P/Q939V): as the sequence (Q14671 828-1176 C935P/R936W/Q939A) above, with P108R, W109P, A112V counted along it

**Q.** With “GGCUAGAACUAGUGGAUCCCCCGGCGCCCGGCGGCUCGAGCCCGGGUAAGCGUAAAUAGUCUGCAUGCCGCCGGGCGCCAUGCCUGCAGGUCGACUCUAGAAAACAUG” as the sequence, how does the binding signal (PUM1 PUF domain R8-PWN) read?
**A.** Its binding signal is 3.44 log2 enrichment (interaction score).

**Q.** What about the binding signal (PUM1 PUF domain R8-KWC) of the same sequence?
**A.** Its binding signal is 4.87 log2 enrichment (interaction score).

**Q.** How did the binding signal (PUM1 PUF domain R1-RSS) turn out when “GGCUAGAACUAGUGGAUCCCCCGGCGCCCGGCGGCUCGAGCCCGGGUAAGUGUAAAUCGUCUGCAUGCCGCCGGGCGCCAUGCCUGCAGGUCGACUCUAGAAAACAUG” was run?
**A.** The binding signal was 3.93 log2 enrichment (interaction score).

**Q.** What about the binding signal (PUM1 PUF domain R1-QYK) of the same sequence?
**A.** The binding signal was 6.38 log2 enrichment (interaction score).

**Q.** With “GGCUAGAACUAGUGGAUCCCCCGGCGCCCGGCGGCUCGAGCCCGGGUAAGUGUACAUAGUCUGCAUGCCGCCGGGCGCCAUGCCUGCAGGUCGACUCUAGAAAACAUG” as the sequence, how does the binding signal (PUM1 PUF domain R4-AMA) read?
**A.** The binding signal was 1.77 log2 enrichment (interaction score).

**Q.** “GGCUAGAACUAGUGGAUCCCCCGGCGCCCGGCGGCUCGAGCCCGGGUAAGUGUAAAUUGUCUGCAUGCCGCCGGGCGCCAUGCCUGCAGGUCGACUCUAGAAAACAUG” was tested. Which binding signal (PUM1 PUF domain R1-RSS) did it give?
**A.** Its binding signal is 3.21 log2 enrichment (interaction score).

**Q.** With “GGCUAGAACUAGUGGAUCCCCCGGCGCCCGGCGGCUCGAGCCCGGGUAAGUGUUAAUAGUCUGCAUGCCGCCGGGCGCCAUGCCUGCAGGUCGACUCUAGAAAACAUG” as the sequence, how does the binding signal (PUM1 PUF domain R5-TRL) read?
**A.** Its binding signal is 2.18 log2 enrichment (interaction score).

**Q.** And the binding signal (PUM1 PUF domain R5-SNS)?
**A.** The binding signal was 3.23 log2 enrichment (interaction score).

**Q.** What about the binding signal (PUM1 PUF domain R5-KRM) of the same sequence?
**A.** The binding signal was 3.73 log2 enrichment (interaction score).

**Q.** Which binding signal (PUM1 PUF domain R1-RSS) does the source give for “GGCUAGAACUAGUGGAUCCCCCGGCGCCCGGCGGCUCGAGCCCGGGUAAGUGUAAAUGGUCUGCAUGCCGCCGGGCGCCAUGCCUGCAGGUCGACUCUAGAAAACAUG” here?
**A.** The binding signal was 2.55 log2 enrichment (interaction score).

**Q.** With “GGCUAGAACUAGUGGAUCCCCCGGCGCCCGGCGGCUCGAGCCCGGGUAAGUGUAUAUAGUCUGCAUGCCGCCGGGCGCCAUGCCUGCAGGUCGACUCUAGAAAACAUG” as the sequence, how does the binding signal (PUM1 PUF domain R4-GMG) read?
**A.** The binding signal was 2.85 log2 enrichment (interaction score).

**Q.** What about the binding signal (PUM1 PUF domain R4-VNG) of the same sequence?
**A.** The binding signal was 2.54 log2 enrichment (interaction score).

**Q.** What about the binding signal (PUM1 PUF domain R4-AMA) of the same sequence?
**A.** The binding signal was 2.78 log2 enrichment (interaction score).

**Q.** What about the binding signal (PUM1 PUF domain R4-FNH) of the same sequence?
**A.** Its binding signal is 5.93 log2 enrichment (interaction score).

**Q.** For “GGCUAGAACUAGUGGAUCCCCCGGCGCCCGGCGGCUCGAGCCCGGGUAAGUGUAAAUAGUCUGCAUGCCGCCGGGCGCCAUGCCUGCAGGUCGACUCUAGAAAACAUG”, which binding signal (PUM1 PUF domain R5-PFP) is on record?
**A.** The binding signal was 4.69 log2 enrichment (interaction score).

**Q.** What about the binding signal (PUM1 PUF domain R5-TRL) of the same sequence?
**A.** The binding signal was 3.3 log2 enrichment (interaction score).

**Q.** And the binding signal (PUM1 PUF domain R3-PYL)?
**A.** The binding signal was 5.55 log2 enrichment (interaction score).

**Q.** What about the binding signal (PUM1 PUF domain R4-GMG) of the same sequence?
**A.** Its binding signal is 1.25 log2 enrichment (interaction score).

**Q.** What about the binding signal (PUM1 PUF domain R3-LFR) of the same sequence?
**A.** Its binding signal is 1.74 log2 enrichment (interaction score).

**Q.** What about the binding signal (PUM1 PUF domain R6-THR) of the same sequence?
**A.** The binding signal was 3.12 log2 enrichment (interaction score).

**Q.** And the binding signal (PUM1 PUF domain R4-AMA)?
**A.** The binding signal was 2.2 log2 enrichment (interaction score).

**Q.** And the binding signal (PUM1 PUF domain R5-KRM)?
**A.** The binding signal was 2.19 log2 enrichment (interaction score).

**Q.** And the binding signal (PUM1 PUF domain R3-PWA)?
**A.** Its binding signal is 4.48 log2 enrichment (interaction score).

**Q.** For “GGCUAGAACUAGUGGAUCCCCCGGCGCCCGGCGGCUCGAGCCCGGGUAAGUGUAAUUAGUCUGCAUGCCGCCGGGCGCCAUGCCUGCAGGUCGACUCUAGAAAACAUG”, which binding signal (PUM1 PUF domain R3-LFR) is on record?
**A.** Its binding signal is 5 log2 enrichment (interaction score).

**Q.** What about the binding signal (PUM1 PUF domain R3-LWD) of the same sequence?
**A.** The binding signal was 1.73 log2 enrichment (interaction score).

**Q.** And the binding signal (PUM1 PUF domain R3-RPV)?
**A.** Its binding signal is 2.55 log2 enrichment (interaction score).

**Q.** And the binding signal (PUM1 PUF domain R3-PWA)?
**A.** The binding signal was 2.19 log2 enrichment (interaction score).

**Q.** Which results are given for “GGCUAGAACUAGUGGAUCCCCCGGCGCCCGGCGGCUCGAGCCCGGGUAAGUGUAAGUAGUCUGCAUGCCGCCGGGCGCCAUGCCUGCAGGUCGACUCUAGAAAACAUG”?
**A.** binding signal (PUM1 PUF domain R3-LFR): 5.96 log2 enrichment (interaction score); binding signal (PUM1 PUF domain R3-FRD): 5.68 log2 enrichment (interaction score); binding signal (PUM1 PUF domain R3-LWD): 4.02 log2 enrichment (interaction score); binding signal (PUM1 PUF domain R3-FQC): 3.36 log2 enrichment (interaction score); binding signal (PUM1 PUF domain R3-PWA): 0.42 log2 enrichment (interaction score)
